According to PubChem BioAssay AID1220 (Sanford-Burnham Center for Chemical Genomics, 2008):
The whole screen tested about 190,000 compounds, of which about 1,300 (0.68%) were called active. No stated cut-off is given here; in the data, active means inhibition above about 50%; inactive means the rest. This excerpt belongs to a sample that is enriched for actives.

target: Mannose-6-phosphate isomerase (Homo sapiens) (UniProt P34949); assay: human PMI inhibitors, high substrate, primary screen, biochemical, fluorescence intensity, high mannose 6-phosphate (AID 1220); details: recombinant PMI enzyme, coupled fluorescence intensity; at 20 µM; stronger effect = higher value
Sequence (P34949 whole entry, looked up): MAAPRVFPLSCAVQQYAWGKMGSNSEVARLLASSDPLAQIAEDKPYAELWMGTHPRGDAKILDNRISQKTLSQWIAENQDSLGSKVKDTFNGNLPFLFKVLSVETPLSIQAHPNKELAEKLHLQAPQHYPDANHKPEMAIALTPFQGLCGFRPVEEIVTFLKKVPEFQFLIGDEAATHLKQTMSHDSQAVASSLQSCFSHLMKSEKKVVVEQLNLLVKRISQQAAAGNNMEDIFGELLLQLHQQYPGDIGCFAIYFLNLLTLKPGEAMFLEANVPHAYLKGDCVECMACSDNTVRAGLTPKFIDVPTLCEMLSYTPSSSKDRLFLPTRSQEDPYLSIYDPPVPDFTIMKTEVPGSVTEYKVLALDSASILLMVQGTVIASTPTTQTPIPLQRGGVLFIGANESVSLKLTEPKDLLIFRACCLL

SMILES | inhibition
O=C(O)c1ccc2c(c1)CCC2 | 0.1% (inactive)
C=CCOC(=O)C1=C[C@@H](c2ccc3c(c2)OCO3)C[C@@H](OCc2ccc(CO)cc2)O1 | 20% (inactive)
CC(NC(=O)c1cc(-c2ccc(Br)cc2)on1)c1ccccc1 (stereo unspecified) | -3.3% (inactive)
CCOc1ccccc1NC(=O)c1ccc2nccnc2c1 | 14.2% (inactive)
CC(CC(C)C(=O)Nc1ccccc1C(C)(C)C)C(=O)O (stereo unspecified) | -12.3% (inactive)
COc1ccc(/C(C)=N/NC(=O)C2CC2)cc1 | -2.9% (inactive)
Nc1ccc2c(C(F)(F)F)cc(C(F)(F)F)nc2n1 | 53.7% (active)
O=C1CC(=O)C(n2cncn2)C(c2ccc(Cl)cc2Cl)C1 (stereo unspecified) | 14.4% (inactive)
COc1ccc(OC)c(-n2c(N)c(C(=O)NCC3CCCO3)c3nc4ccccc4nc32)c1 (stereo unspecified) | 17.6% (inactive)
CCOC(=O)c1ccc(NC(=O)Nc2ccc3c4c(cccc24)C(=O)N3CC)cc1 | 53.1% (active)
NCCN=C1NS(=O)(=O)c2ccccc21 | 7.4% (inactive)
Cc1ccc(C(=O)NCc2ccco2)cc1S(=O)(=O)Nc1cccc(C)c1C | 0.8% (inactive)
CC/C(CC(=O)C(F)(F)F)=N\NC(=O)/C(C#N)=C/N(C)C | -0.8% (inactive)
CC1CN(c2nc3ccccc3cc2-c2ccccc2)CC(C)O1 (stereo unspecified) | 5.7% (inactive)
CCN1CCN(c2cc(C)c3cc(NC(=O)c4ccc(Br)o4)ccc3n2)CC1 | -5.1% (inactive)
Cc1cc(=O)oc2cc(OCC(O)CN3CCN(c4ccc(F)cc4)CC3)ccc12 (stereo unspecified) | 7.1% (inactive)
O=c1oc2c(CN3CCOCC3)c(O)ccc2c2ccccc12 | 0.8% (inactive)
O=C(C/C=N/OCc1c(Cl)cccc1Cl)c1cnc(-c2ccccc2)s1 | 14.6% (inactive)
CC1CCN(S(=O)(=O)c2ccc(NC(=S)NC(=O)c3ccc(Cl)cc3)cc2)CC1 | -6.2% (inactive)
C=CCNC(=S)Nc1ccccc1 | 9% (inactive)
Cc1sc2nc3c(SC(C)C(=O)O)cc(C(=O)c4ccccc4O)cn3c(=O)c2c1C (stereo unspecified) | 69% (active)

SMILES | inhibition
CC1CCN(C2(O)C(=O)Nc3ccc(Br)cc32)CC1 (stereo unspecified) | -1.3% (inactive)
Cc1occc1C(=O)N/N=C/c1cnn(C)c1C | 64% (active)
CNC(=O)/C(C#N)=C/c1ccc(-c2ccc(OC)cc2[N+](=O)[O-])o1 | 29.2% (inactive)
NC(=O)NC(=O)CC1S/C(=N/N=C2\CSC(=O)N2)NC1=O (stereo unspecified) | 50.5% (active)
COc1cc(CN2CCC(C(=O)N3CCN(c4ccccc4F)CC3)CC2)cc(OC)c1O | 53.7% (active)
COc1ccc(/C(N)=N/OC(=O)COc2ccccc2Cl)cc1 | 6.3% (inactive)
Cc1ccc2cc(CN(Cc3cccs3)Cc3nnnn3CC3CCCO3)c(=O)[nH]c2c1C (stereo unspecified) | 0.6% (inactive)
O=C(Nc1ccc2c(c1)OCCO2)c1ccc(Br)s1 | -2.3% (inactive)
CCN(CC)C(=O)COC(=O)c1cc(-c2ccc(OC)cc2)nc2ccccc12 | 7% (inactive)
CC(C)CCN1CCN(C2CCN(c3ccc4c(c3)OCO4)CC2)CC1CCO (stereo unspecified) | 52.3% (active)
Cc1cc(C)c2c3c(sc2n1)C(c1cccc(F)c1)C(C#N)=C(N)O3 (stereo unspecified) | -7% (inactive)
COc1cc(OC)c(C2CC(=O)N3CN(c4ccccc4C)CSC3=C2C#N)cc1OC (stereo unspecified) | -1.4% (inactive)
CCOC(=O)C(C#N)C(Cc1ccccc1)c1ccco1 (stereo unspecified) | 5.7% (inactive)
COc1ccc(CCNC(=O)CN2C(=O)NC(C)(c3ccc([N+](=O)[O-])cc3)C2=O)cc1 (stereo unspecified) | -0.6% (inactive)
O=C1CC(c2ccccc2)CC(O)=C1C=NCc1ccccc1Cl (stereo unspecified) | 4.3% (inactive)
Cc1cc2cc(CCNC(=O)c3cccc([N+](=O)[O-])c3)c(=O)[nH]c2cc1C | -2.2% (inactive)
COc1ccc(C2C3=C(Nc4ncnn42)c2ccccc2CC3)cc1OC (stereo unspecified) | 38.6% (inactive)
COc1ccc(/C(O)=C2/C(=O)C(=O)N(CC3CCCO3)C2c2ccc(O)c(OC)c2)cc1 (stereo unspecified) | 5.8% (inactive)
N#CCC(=O)N/N=C/c1ccc(OC2CSC2)cc1 | 6.6% (inactive)
COC(=O)Nc1sc2c(c1C(N)=O)CCC(C)C2 (stereo unspecified) | 59.6% (active)
CC1=C(C(=O)N2CCOCC2)C(c2cccc(C)c2)NC(=S)N1 (stereo unspecified) | -12.7% (inactive)

SMILES | inhibition
CCC(=O)N(CC)C1=C(O)c2ccccc2C(=O)C1=O | 15.9% (inactive)
CC(C)Cn1ccc(=O)n(CC(C)C)c1=O | 12% (inactive)
C#Cc1ccc([C@@H]2C=C(C(=O)O)O[C@H](OCc3ccc(CO)cc3)C2)cc1 | 0.7% (inactive)
COc1cc(NC(=S)NCCC(c2ccccc2)c2ccccc2)c(OC)cc1Cl | 17.2% (inactive)
O=C1C2C3C=CC(C3)C2C(=O)N1CNc1ccccc1 (stereo unspecified) | -1% (inactive)
CCCCN1C(=O)C(O)=C(C(C)=O)C1c1ccccc1 (stereo unspecified) | -7.7% (inactive)
N#CC(C#N)=C1C=C2C=C(N3CCCCC3)CCC2CC1 (stereo unspecified) | 58.7% (active)
CCOc1cc(NC(=O)C2CCCO2)c(OCC)cc1NC(C)=O (stereo unspecified) | 6.8% (inactive)
CCC1CCCCN1C(=O)c1c[nH]c2ccc(S(=O)(=O)N(C)c3ccc(Cl)cc3)cc2c1=O (stereo unspecified) | 1.6% (inactive)
CCOC(=O)C1=C(CC)OC(N)=C(C#N)C1c1cccs1 (stereo unspecified) | 4.7% (inactive)
CN1CCN(C(=O)c2ccccc2NC(=O)C(C)(C)C)CC1 | 10.4% (inactive)
CCC/C=N/NC(=O)c1cc(-c2ccccc2)nc2ccccc12 | -2.1% (inactive)
CC1CN(C2=Nc3cccc4cccc2c34)CC(C)O1 (stereo unspecified) | 59.2% (active)
Cc1ncc(CC(=O)n2cc(C(=O)c3cc(F)ccc3O)cn2)s1 | 8.5% (inactive)
O=c1cc(Nc2ccc3c(c2)OCCO3)[nH]c(=O)n1-c1ccc(Br)cc1 | 57.5% (active)
Cc1ccc(-n2nc(C)c(/C=N/NC(=O)c3cccnc3)c2Cl)cc1 | 15.6% (inactive)
CCOC(=O)c1c(-c2cccc([N+](=O)[O-])c2)csc1N | 50.3% (active)
CCC(NC(C)C)C(O)c1ccc(O)c(O)c1 (stereo unspecified) | 61.2% (active)
Cc1ccc(-c2nc(C)sc2CC(=O)OCC(=O)Nc2cccc([N+](=O)[O-])c2)cc1 | -5.6% (inactive)
